The panel holds about 79,000 compounds, 15% with a hit somewhere; the sample as a whole holds those more often. Active and inactive are the calls of the source. Cut-off read from the data, not from the text of the source: active = growth inhibition above about 70%; inactive = the rest.
Columns and labels:
[1] = NCI Yeast Anticancer Drug Screen. Data for the rad50 strain (AID 155);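 note: 0% = growth of vehicle-only cultures of the same strain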; conditions: S. cerevisiae rad50 strain growth inhibition, stronger effect = higher value
In short: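 Vehicle-treated cultures provide the reference for the growth inhibition reported for compound-exposed, repair-deficient yeast.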

[2] = NCI Yeast Anticancer Drug Screen. Data for the mec2-1 strain (AID 157); conditions: S. cerevisiae mec2-1 strain, stronger effect = higher value
In short: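 Growth inhibition is read against vehicle-treated controls after compound exposure of the mec2-1 yeast strain, which is defective in DNA damage repair or cell cycle control.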

[3] = NCI Yeast Anticancer Drug Screen. Data for the sgs1 mgt1 strain (AID 161);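 note: 0% = growth of cultures given vehicle only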; conditions: S. cerevisiae sgs1 mgt1 strain, stronger effect = higher value
In short: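 Growth of a repair-deficient yeast mutant was monitored after compound treatment and expressed as inhibition relative to vehicle-treated cultures.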

[4] = NCI Yeast Anticancer Drug Screen. Data for the cln2 rad14 strain (AID 165);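 note: 0% = growth equal to vehicle treated cultures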; conditions: S. cerevisiae cln2 rad14 strain, stronger effect = higher value
In short: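 Growth inhibition, relative to vehicle-treated controls, is the read-out. The test organism is a yeast strain with defined genetic alterations, cln2 rad14.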

[5] = NCI Yeast Anticancer Drug Screen. Data for the bub3 strain (AID 167); conditions: S. cerevisiae bub3 mutant strain, stronger effect = higher value
In short: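 Mutant yeast screening strain plus compound; vehicle-treated cultures serve as the 0% inhibition reference.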

[6] = NCI Yeast Anticancer Drug Screen. Data for the mlh1 rad18 strain (AID 175); conditions: S. cerevisiae mlh1 rad18 strain growth inhibition, stronger effect = higher value
In short: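 Cells of a genetically altered yeast strain, deficient in DNA damage repair, were treated with compound. Their growth was then compared with that of vehicle-treated cultures to give inhibition.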

[7] = at 5.0 µM (retest, dose inferred, filed as 0.5)
[8] = at 50.0 µM (retest, dose inferred, filed as 5.0)

Measured: growth inhibition

CC(=O)OC12CC(C(F)(F)F)(C(F)(F)F)OC1(OC(C)=O)CC(C(F)(F)F)(C(F)(F)F)O2 (stereo not given)
active: [4]; at 50.0 µM 71% | [6]; at 50.0 µM 86.3%
inactive: [1]; [7] 1% | [1]; [8] 15% | [1]; at 50.0 µM 49.5% | [2]; [7] -8% | [2]; [8] 48% | [2]; at 50.0 µM 29.8% | [3]; [7] 4% | [3]; [8] 66% | [3]; at 50.0 µM 50.2% | [4]; [7] 18% | [4]; [8] 56% | [5]; [7] 7% | [5]; [8] 28% | [5]; at 50.0 µM 67.1% | [6]; [7] -4% | [6]; [8] 66%

COC(CCC[N+](C)(C)C)CC[N+](C)(C)C (stereo not given)
active: [1]; [8] 81% | [1]; at 50.0 µM 95.9% | [2]; [8] 83% | [2]; at 50.0 µM 97.6% | [3]; [8] 78% | [3]; at 50.0 µM 97.8% | [4]; [8] 70% | [4]; at 50.0 µM 95.9% | [5]; [8] 70% | [5]; at 50.0 µM 97.1% | [6]; [8] 81% | [6]; at 50.0 µM 96.5%
inactive: [1]; [7] 11% | [2]; [7] -9% | [3]; [7] -7% | [4]; [7] 1% | [5]; [7] -9% | [6]; [7] 8%

CN(C)c1ccc(C(O)(Cc2cccc(C#N)c2)c2ccc(N(C)C)cc2)cc1
inactive: [1]; [7] 2% | [1]; [8] -13% | [1]; at 50.0 µM 63.5% | [2]; [7] 0% | [2]; [8] -6% | [2]; at 50.0 µM 55.9% | [3]; [7] -4% | [3]; [8] -10% | [3]; at 50.0 µM 52.8% | [4]; [7] -2% | [4]; [8] -16% | [4]; at 50.0 µM 66% | [5]; [7] 2% | [5]; [8] -5% | [5]; at 50.0 µM 69% | [6]; [7] -2% | [6]; [8] -70% | [6]; at 50.0 µM 56.8%

CC(=O)OCC1OC(OC(C)=O)C(On2nnc3c(-c4ccccc4)c(C)nn32)C(OC(C)=O)C1OC(C)=O (stereo not given)
active: [2]; [8] 71% | [3]; [8] 76%
inactive: [1]; [7] 0% | [1]; [8] 54% | [1]; at 50.0 µM 61.5% | [2]; [7] -1% | [2]; at 50.0 µM 35.8% | [3]; [7] 2% | [3]; at 50.0 µM 47.8% | [4]; [7] 1% | [4]; [8] 52% | [4]; at 50.0 µM 41.1% | [5]; [7] -1% | [5]; [8] 59% | [5]; at 50.0 µM 16.1% | [6]; [7] -3% | [6]; [8] 58% | [6]; at 50.0 µM 36.2%

NCCSC1(O)C(=O)c2ccccc2-c2ccccc21 (stereo not given)
inactive: [1]; [7] 6% | [3]; [7] 32% | [4]; [7] -14% | [6]; [7] 57%
active: [1]; [8] 98% | [1]; at 50.0 µM 98.8% | [2]; [7] 84% | [2]; [8] 99% | [2]; at 50.0 µM 98.2% | [3]; [8] 99% | [3]; at 50.0 µM 99.1% | [4]; [8] 99% | [4]; at 50.0 µM 96.2% | [5]; [7] 79% | [5]; [8] 99% | [5]; at 50.0 µM 97.8% | [6]; [8] 99% | [6]; at 50.0 µM 98.8%

Nc1nccc(NCCCCCCNc2ccnc(N)n2)n1
active: [3]; at 50.0 µM 80%
inactive: [1]; [7] 16% | [1]; [8] 41% | [1]; at 50.0 µM 43.2% | [2]; [7] 13% | [2]; [8] 19% | [2]; at 50.0 µM 41.6% | [3]; [7] 8% | [3]; [8] 36% | [4]; [7] 17% | [4]; [8] 21% | [4]; at 50.0 µM 52% | [5]; [7] 9% | [5]; [8] 33% | [5]; at 50.0 µM 48% | [6]; [7] 17% | [6]; [8] 60% | [6]; at 50.0 µM 57.2%

OCc1ccccc1CC(O)(c1ccccc1)c1ccccc1
inactive: [1]; [7] -7% | [2]; [7] -8% | [3]; [7] -7% | [4]; [7] -3% | [5]; [7] -19% | [5]; [8] 11% | [6]; [7] -20%
active: [1]; [8] 92% | [1]; at 50.0 µM 97.8% | [2]; [8] 87% | [2]; at 50.0 µM 97.3% | [3]; [8] 94% | [3]; at 50.0 µM 95.8% | [4]; [8] 70% | [4]; at 50.0 µM 75.5% | [5]; at 50.0 µM 88.5% | [6]; [8] 90% | [6]; at 50.0 µM 94.4%

C=C1C(=O)OC2C1CC1OC2C(C)CCC/C(C)=C\CCC1(C)O (stereo not given)
active: [1]; at 50.0 µM 92.5% | [2]; at 50.0 µM 92.8% | [3]; at 50.0 µM 94.1% | [4]; at 50.0 µM 91.8% | [5]; at 50.0 µM 92.4% | [6]; at 50.0 µM 92.6%
inactive: [1]; [7] 2% | [1]; [8] 8% | [2]; [7] 2% | [2]; [8] 25% | [3]; [7] 2% | [3]; [8] 34% | [4]; [7] -6% | [4]; [8] -8% | [5]; [7] -1% | [5]; [8] 8% | [6]; [7] 1% | [6]; [8] 20%

Clc1ccc2nc3c(c(N4CCOCC4)c2c1)CCCC3
active: [1]; [7] 94% | [1]; [8] 97% | [1]; at 50.0 µM 99% | [2]; [7] 92% | [2]; [8] 99% | [2]; at 50.0 µM 99.3% | [3]; [7] 94% | [3]; [8] 98% | [3]; at 50.0 µM 99.2% | [4]; [7] 80% | [4]; [8] 99% | [4]; at 50.0 µM 98.9% | [5]; [8] 98% | [5]; at 50.0 µM 99.5% | [6]; [7] 96% | [6]; [8] 98% | [6]; at 50.0 µM 99.2%
inactive: [5]; [7] 53%

Oc1c(Cl)cc(Cl)c2cccnc12
active: [1]; [8] 96% | [1]; at 50.0 µM 98.8% | [2]; [8] 98% | [2]; at 50.0 µM 99.2% | [3]; [8] 99% | [3]; at 50.0 µM 97.7% | [4]; [8] 98% | [4]; at 50.0 µM 98.2% | [5]; [8] 97% | [5]; at 50.0 µM 98.5% | [6]; [8] 98% | [6]; at 50.0 µM 99%
inactive: [1]; [7] 56% | [2]; [7] 31% | [3]; [7] 21% | [4]; [7] 27% | [5]; [7] 64% | [6]; [7] 43%

Source: PubChem BioAssay (NCI)
